Active and inactive are the calls of the source. The calls were made as follows: active = hit-call score of the fitted dose curve at least 0.9, where 1 is the maximum; inactive = score below 0.9.

Settings in all cases: mRNA level, 48 h; actives raise or lower the signal
Read-out in experiment [1]: growth arrest and DNA damage 45 (GADD45A), GADD45A (gene 1647)
Nature of the experiment: LTEA_HepaRG_GADD45A: Life Technologies and Expression Analysis (LTEA) Assay for growth arrest and DNA damage 45 (GADD45A) using HepaRG (AID 2283458). In a few lines:
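Eight-point concentration-response in HepaRG cells: 48 h chemical exposure, 0.5% DMSO vehicle, top dose 100 uM. Normalized qRT-PCR mRNA readout with bidirectional fitting relative to DMSO.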

Read-out in experiment [2]: Forkhead box O3 (FOXO3), FOXO3 (gene 2309)
Put plainly: LTEA_HepaRG_FOXO3: Life Technologies and Expression Analysis (LTEA) Assay for Forkhead box O3 (FOXO3) using HepaRG (AID 2283459). In a few lines: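 qRT-PCR readout of FOXO3 transcript, normalized to three housekeeping genes (ACTB, GAPDH, POLR2A); gain or loss fitted against 0.5% DMSO vehicle. HepaRG cells, 48 h chemical exposure, 8-point half-log series, top 100 uM.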

Read-out in experiment [3]: ABC Transporter (ABCB1), ABCB1 (gene 5243)
Nature of the experiment: LTEA_HepaRG_ABCB1: Life Technologies and Expression Analysis (LTEA) Assay for ABC Transporter (ABCB1) using HepaRG (AID 2283460). In a few lines:
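HepaRG, 48 h exposure, 8-pt half-log series from 100 uM, 0.5% DMSO vehicle, duplicates. Readout: ABCB1 transcript by Fluidigm TaqMan qRT-PCR, housekeeping-normalized; bidirectional curve fit vs DMSO baseline.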

Read-out in experiment [4]: growth arrest and DNA damage 45 (GADD45B), GADD45B (gene 4616)
Nature of the experiment: LTEA_HepaRG_GADD45B: Life Technologies and Expression Analysis (LTEA) Assay for growth arrest and DNA damage 45 (GADD45B) using HepaRG (AID 2283461). A digest of the protocol: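 HepaRG, ~100,000 cells/well, 48 h plating; serum-free induction medium; cpd 100 uM top, half-log x8, 0.5% DMSO, duplicate, 48 h; lysis in RLT, RNA isolation, qRT-PCR; norm ACTB/GAPDH/POLR2A; bidirectional fit vs DMSO.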

Read-out in experiment [5]: ABC Transporter (ABCC3), ABCC3 (gene 8714)
Nature of the experiment: LTEA_HepaRG_ABCC3: Life Technologies and Expression Analysis (LTEA) Assay for ABC Transporter (ABCC3) using HepaRG (AID 2283462). In a few lines: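 Human HepaRG, 48 h dosing, 8-pt half-log series from 100 uM, 0.5% DMSO vehicle, duplicates. ABCC3 mRNA by TaqMan qRT-PCR, housekeeping-normalized; bidirectional curve fit vs DMSO.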

Read-out in experiment [6]: ABC Transporter (ABCB11), ABCB11 (gene 8647)
Nature of the experiment: LTEA_HepaRG_ABCB11: Life Technologies and Expression Analysis (LTEA) Assay for ABC Transporter (ABCB11) using HepaRG (AID 2283463). In a few lines: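 HepaRG, 48 h exposure, 8-pt half-log CRC top 100 uM, 0.5% DMSO vehicle, duplicates. Readout: TaqMan qRT-PCR of ABCB11 mRNA, housekeeping-normalized (ACTB/GAPDH/POLR2A). Bidirectional fit vs DMSO baseline.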

Read-out in experiment [7]: ABC Transporter (ABCC2), ABCC2 (gene 1244)
Put plainly: LTEA_HepaRG_ABCC2: Life Technologies and Expression Analysis (LTEA) Assay for ABC Transporter (ABCC2) using HepaRG (AID 2283464). In a few lines: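 HepaRG, 48 h post-plating; serum-free induction medium; cpd 8-pt, 100 uM top, half-log, 0.5% DMSO, duplicate, 48 h. Readout: ABCC2 mRNA by qRT-PCR, norm. ACTB/GAPDH/POLR2A. Bidirectional fit vs DMSO baseline.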

Read-out in experiment [8]: Broad substrate specificity ATP-binding cassette transporter ABCG2 (Homo sapiens) (UniProt Q9UNQ0)
Nature of the experiment: LTEA_HepaRG_ABCG2: Life Technologies and Expression Analysis (LTEA) Assay for ABC Transporter (ABCG2) using HepaRG (AID 2283465). In a few lines: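 HepaRG, 48 h exposure, 8-pt half-log series from 100 uM, 0.5% DMSO vehicle, duplicates. Readout: ABCG2 transcript by qRT-PCR (Fluidigm array), housekeeping-normalized; bidirectional curve fit relative to DMSO baseline.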

Read-out in experiment [9]: ATP-citrate lyase (ACLY), ACLY (gene 47)
Put plainly: LTEA_HepaRG_ACLY: Life Technologies and Expression Analysis (LTEA) Assay for ATP-citrate lyase (ACLY) using HepaRG (AID 2283466). In a few lines:
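qRT-PCR readout of ACLY transcript after 48 h chemical treatment of HepaRG cells; expression normalized to three housekeeping genes. Eight-point half-log series, highest 100 uM, 0.5% DMSO vehicle. Gain or loss fitted against DMSO baseline.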

Read-out in experiment [10]: Peroxisomal acyl-coenzyme A oxidase 1 (ACOX1) gene, ACOX1 (gene 51)
Put plainly: LTEA_HepaRG_ACOX1: Life Technologies and Expression Analysis (LTEA) Assay for Peroxisomal acyl-coenzyme A oxidase 1 (ACOX1) gene using HepaRG (AID 2283467). In a few lines:
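HepaRG, 48 h chemical exposure, 8-pt half-log series from 100 uM top, 0.5% DMSO vehicle, duplicates. Readout: ACOX1 mRNA by Fluidigm qRT-PCR, housekeeping-normalized; bidirectional fit vs DMSO baseline.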

Read-out in experiment [11]: Alkaline Phosphatase, Placental (ALPP) gene, ALPP (gene 250)
Put plainly: LTEA_HepaRG_ALPP: Life Technologies and Expression Analysis (LTEA) Assay for Alkaline Phosphatase, Placental (ALPP) gene using HepaRG (AID 2283468).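 As to AC50: differentiated human HepaRG liver cells in serum-free induction medium.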 In a few lines: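 HepaRG, 48 h plating then 48 h dosing, serum-free induction medium, 0.5% DMSO. 8 conc, half-log, max 100 uM, duplicates. Endpoint: ALPP transcript by qRT-PCR, housekeeping-normalized; gain or loss fitted vs DMSO.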

Read-out in experiment [12]: Bcl-2 (BAD) gene, BAD (gene 572)
Nature of the experiment: LTEA_HepaRG_BAD: Life Technologies and Expression Analysis (LTEA) Assay for Bcl-2 (BAD) gene using HepaRG (AID 2283469). A digest of the protocol:
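HepaRG, 48 h exposure, 8-pt half-log curve from 100 uM in 0.5% DMSO, duplicates. Readout: TaqMan qRT-PCR for BAD mRNA, housekeeping-normalised (ACTB/GAPDH/POLR2A); gain or loss fitted against DMSO baseline.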

Read-out in experiment [13]: Bcl-2 (BAX) gene, BAX (gene 581)
Nature of the experiment: LTEA_HepaRG_BAX: Life Technologies and Expression Analysis (LTEA) Assay for Bcl-2 (BAX) gene using HepaRG (AID 2283470). In a few lines:
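Human HepaRG cells treated in duplicate for 48 h across eight concentrations (max 100 uM, 0.5% DMSO); BAX expression measured by qRT-PCR.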

Read-out in experiment [14]: adenosine kinase (ADK) gene, ADK (gene 132)
Put plainly: LTEA_HepaRG_ADK: Life Technologies and Expression Analysis (LTEA) Assay for adenosine kinase (ADK) gene using HepaRG (AID 2283471). In a few lines: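 ADK expression quantified by qRT-PCR, normalised to three housekeeping genes, after 48 h exposure of HepaRG cells to eight concentrations (top 100 uM, half-log steps, duplicate, 0.5% DMSO). Up- or down-regulation fitted relative to vehicle.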

Read-out in experiment [15]: Alpha-fetoprotein (AFP) gene, AFP (gene 174)
Nature of the experiment: LTEA_HepaRG_AFP: Life Technologies and Expression Analysis (LTEA) Assay for Alpha-fetoprotein (AFP) gene using HepaRG (AID 2283472). In a few lines:
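Measures AFP mRNA change in HepaRG after 48 h chemical exposure (8 half-log concentrations, highest 100 uM, 0.5% DMSO). Fold change relative to DMSO, fitted in both directions.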

Read-out in the next experiment: BCL2L11 (gene 10018)
Nature of the experiment: LTEA_HepaRG_BCL2L11: Life Technologies and Expression Analysis (LTEA) Assay for Bcl-2 (BCL2L11) gene using HepaRG (AID 2283473). A digest of the protocol: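 Read-out is BCL2L11 transcript level by qRT-PCR, normalized to three housekeeping genes and fitted bidirectionally against 0.5% DMSO vehicle. HepaRG cells received chemicals for 48 h in serum-free induction medium, 100 uM down in half-log dilutions.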

Read-out in experiment [16]: Apolipoprotein A-V (APOA5) gene, APOA5 (gene 116519)
Nature of the experiment: LTEA_HepaRG_APOA5: Life Technologies and Expression Analysis (LTEA) Assay for Apolipoprotein A-V (APOA5) gene using HepaRG (AID 2283474). In a few lines: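 Readout is APOA5 transcript level by qRT-PCR on Fluidigm dynamic arrays, normalized to three housekeeping genes. HepaRG cultures received chemicals for 48 h at up to 100 uM (half-log steps, 0.5% DMSO), with gain or loss scored relative to DMSO.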

Read-out in experiment [17]: Bcl-2 (BID) gene, BID (gene 637)
Put plainly: LTEA_HepaRG_BID: Life Technologies and Expression Analysis (LTEA) Assay for Bcl-2 (BID) gene using HepaRG (AID 2283476). In a few lines: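 Assay used HepaRG hepatic cells treated 48 h in serum-free medium with half-log dilutions from 100 uM. Endpoint: BID mRNA, qRT-PCR, normalized to ACTB/GAPDH/POLR2A.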

Read-out in experiment [18]: Apoptosis regulator Bcl-2 (Homo sapiens) (UniProt P10415)
Nature of the experiment: LTEA_HepaRG_BCL2: Life Technologies and Expression Analysis (LTEA) Assay for Bcl-2 gene using HepaRG (AID 2283475). A digest of the protocol:
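Each chemical was tested in duplicate on HepaRG cultures held in serum-free induction medium for 48 h, highest concentration 100 uM with half-log dilutions. Transcript levels came from multiplexed qRT-PCR, normalised to housekeeping genes; activity was scored in either direction relative to DMSO.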

Read-out in a further experiment: Caspase-3 (Homo sapiens) (UniProt P42574)
Nature of the experiment: LTEA_HepaRG_CASP3: Life Technologies and Expression Analysis (LTEA) Assay for cysteine-aspartic acid protease (CASP3) using HepaRG (AID 2283477). A digest of the protocol: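 Read-out is CASP3 mRNA level by TaqMan qRT-PCR in human HepaRG cells after 48 h chemical exposure. Eight half-log concentrations topping at 100 uM were tested in 0.5% DMSO; gain or loss was fitted relative to DMSO.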

Apoptosis regulator Bcl-2 (Homo sapiens), sequence (P10415 whole entry, looked up): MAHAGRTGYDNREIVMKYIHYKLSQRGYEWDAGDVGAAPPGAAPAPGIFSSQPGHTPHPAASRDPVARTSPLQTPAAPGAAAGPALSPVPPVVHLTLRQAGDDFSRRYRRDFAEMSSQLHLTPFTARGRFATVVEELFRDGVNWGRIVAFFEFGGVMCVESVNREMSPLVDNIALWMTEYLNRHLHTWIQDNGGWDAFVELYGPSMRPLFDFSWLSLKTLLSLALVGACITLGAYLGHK
Caspase-3 (Homo sapiens), sequence (P42574 whole entry, looked up): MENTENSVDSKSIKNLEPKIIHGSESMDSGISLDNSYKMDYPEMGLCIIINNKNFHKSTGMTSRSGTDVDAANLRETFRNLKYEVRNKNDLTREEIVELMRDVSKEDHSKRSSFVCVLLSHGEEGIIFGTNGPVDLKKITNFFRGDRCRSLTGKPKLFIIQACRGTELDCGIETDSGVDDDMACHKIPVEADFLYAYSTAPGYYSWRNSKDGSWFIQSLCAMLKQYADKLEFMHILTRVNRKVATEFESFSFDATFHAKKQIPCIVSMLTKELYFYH
Broad substrate specificity ATP-binding cassette transporter ABCG2 (Homo sapiens), sequence (Q9UNQ0 whole entry, looked up): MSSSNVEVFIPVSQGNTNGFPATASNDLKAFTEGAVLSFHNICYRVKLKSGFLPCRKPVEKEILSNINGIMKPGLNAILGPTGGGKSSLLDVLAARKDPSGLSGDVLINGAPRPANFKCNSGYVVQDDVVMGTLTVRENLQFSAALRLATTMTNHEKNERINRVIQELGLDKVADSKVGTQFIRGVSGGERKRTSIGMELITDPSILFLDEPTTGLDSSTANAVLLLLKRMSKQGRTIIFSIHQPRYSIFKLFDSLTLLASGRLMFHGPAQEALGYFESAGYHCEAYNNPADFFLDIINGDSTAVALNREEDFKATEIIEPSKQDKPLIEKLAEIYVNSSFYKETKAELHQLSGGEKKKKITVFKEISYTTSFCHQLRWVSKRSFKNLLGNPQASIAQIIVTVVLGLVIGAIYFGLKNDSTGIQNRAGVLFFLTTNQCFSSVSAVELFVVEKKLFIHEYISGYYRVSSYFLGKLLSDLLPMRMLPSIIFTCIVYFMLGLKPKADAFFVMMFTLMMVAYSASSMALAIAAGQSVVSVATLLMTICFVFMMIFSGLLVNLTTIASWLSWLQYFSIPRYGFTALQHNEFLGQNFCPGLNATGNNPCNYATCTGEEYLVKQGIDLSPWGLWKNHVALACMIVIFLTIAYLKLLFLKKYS

As for `CC(C)CC(C)O` (stereo not given), the result in experiment [1], in experiment [2], in [3], in experiment [4], in experiment [5] and in experiment [6] was inactive. For the same molecule, the call in experiment [7], in experiment [8], in experiment [9], in experiment [10], in experiment [11] and in experiment [12] was inactive. In addition, the result (in experiment [13]; in experiment [14]; in experiment [15]; in the experiment with BCL2L11 (gene 10018); in [16]; in [17]) was inactive.
In general, AC50 refers to the midpoint of the concentration-response curve, whichever way the signal moves. As for `Cc1nccn1-c1ccc(Sc2cccc(C3(C(N)=O)CCOCC3)c2)cc1`, the AC50 in experiment [1] was 10.9 µM (active); in experiment [3], 21 µM (active); in [4], 27.3 µM (active); in [5], 3.65 µM (active); in experiment [6], 9.74 µM (active); in experiment [7], 19.9 µM (active). The AC50 in experiment [10] was 12.2 µM (active); in [11], 5.09 µM (active); in experiment [14] it was 13.1 µM (active); in [15], 13.4 µM (active); with BCL2L11 (gene 10018) it was 3.37 µM (active); in [16], 11.3 µM (active). For the same molecule, the AC50 in experiment [18] is 7.26 µM (active). The molecule was classed as inactive in experiment [2], in [9], in experiment [12], in experiment [13] and in [17].
As for `O=C1CN(N=Cc2ccc([N+](=O)[O-])o2)C(=O)N1`, the AC50 was 80.7 µM (active) in [1], 27.7 µM (active) in [6], 75 µM (active) in experiment [11] and 80.7 µM (active) in experiment [18]. For the same molecule, the outcome in experiment [2], in experiment [3], in [4], in [5], in [7] and in experiment [9] was inactive. Moreover, the call (in experiment [10]; in [12]; in experiment [13]; in [14]; in experiment [15]; in the experiment with BCL2L11 (gene 10018)) was inactive. In addition, the molecule was classed as inactive in experiment [16] and in [17].
In the case of `CCCCCOC(C)=O`, the call in [1], in experiment [2], in [3], in experiment [4], in experiment [5] and in experiment [6] was inactive. In addition, the outcome in [7], in experiment [8], in [9], in [10], in experiment [11] and in experiment [12] was inactive. Besides, the call (in experiment [13]; in [14]; in experiment [15]; with BCL2L11 (gene 10018); in experiment [16]; in experiment [18]) was inactive. Moreover, the outcome (in experiment [17]; with Caspase-3 (Homo sapiens)) was inactive.
Consider `CC1(C)C(=O)N(Cl)C(=O)N1Cl`, for which the outcome in [1], in [2], in experiment [3], in experiment [4], in experiment [5] and in experiment [6] was inactive. For the same molecule, the call in experiment [7], in experiment [10], in [11], in experiment [12], in [13] and in experiment [14] was inactive. The outcome (in experiment [15]; in the experiment with BCL2L11 (gene 10018); in [16]; in experiment [18]; in experiment [17]) was inactive.
`NC(=O)N(O)[C@@H]1COc2cc(OCc3ccccc3)ccc21`: the call in experiment [1], in [2], in [3], in [4], in [5] and in experiment [6] was inactive. The molecule was called inactive in [7], in experiment [9], in experiment [10], in [11], in [12] and in experiment [13]. Moreover, the molecule was called inactive (in experiment [14]; in [15]; in the experiment with BCL2L11 (gene 10018); in [16]; in experiment [18]; in experiment [17]). The molecule was called inactive with Caspase-3 (Homo sapiens).
